# From PubChem BioAssay
# Where “and” joins values, the source holds several entries; their conditions need not be identical. Equal entries are not always repeated. Calls of active or inactive are those of the source. How the calls were made is not given here.
# Legend:
# [1] = kinase inhibitors against Plasmodium liver-stage infection, cell-based, known kinase inhibitor set, luminescence, hepatoma host viability (AID 624392); conditions: Plasmodium liver stage in hepatoma cells, luciferase luminescence, concentration not given here; liver cell % of control: measured here: host liver cell viability; parasite % of control: stronger effect = lower value;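 further: infected cells incubated roughly two days before readout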
# [2] = modulators of glucocorticoid suppression of NF-kB, cell-based, luciferase, IL-1B stimulus, dexamethasone (AID 624486); conditions: NF-kB luciferase reporter, IL-1B + dexamethasone, luminescence; percent of negative control (+Dex): actives lie on both sides, concentration not given here; z-score: measured here: IL-1B alone, no Dex;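 on percent of negative control (+Dex): 100% = mean signal of vehicle control wells on the plate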
# [3] = biological target: Cellular tumor antigen p53 (Homo sapiens) (UniProt P04637); test: kinase inhibitors altering GFP-p53 stability in HPV16-positive cells, imaging, known kinase inhibitor set, EGFP/DsRed ratio (AID 1053116); conditions: stronger effect = higher value; EGFP object count: measured here: GFP-p53 positive objects count;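 further: cells exposed to compounds for 24 h at 37 °C before reading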
# [4] = IRF3 reporter activation in THP-1 macrophages, cell-based, PMA-stimulated THP-1, luminescence (AID 1053176); conditions: PMA-differentiated THP-1, IRF3 reporter luminescence; stronger effect = higher value
# Sequence of Cellular tumor antigen p53 (Homo sapiens) (P04637 whole entry, looked up): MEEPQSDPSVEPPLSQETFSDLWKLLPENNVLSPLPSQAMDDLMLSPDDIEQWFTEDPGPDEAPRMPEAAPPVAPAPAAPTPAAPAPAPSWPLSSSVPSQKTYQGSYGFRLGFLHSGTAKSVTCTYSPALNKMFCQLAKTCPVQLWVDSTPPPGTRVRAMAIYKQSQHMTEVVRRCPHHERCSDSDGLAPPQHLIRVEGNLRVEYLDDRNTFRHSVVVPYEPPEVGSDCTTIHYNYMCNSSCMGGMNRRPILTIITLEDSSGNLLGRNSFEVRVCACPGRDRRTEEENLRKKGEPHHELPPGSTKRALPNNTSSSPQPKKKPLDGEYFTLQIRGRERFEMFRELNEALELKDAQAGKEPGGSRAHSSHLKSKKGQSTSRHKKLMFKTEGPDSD
Compound,liver cell % of control [1],parasite % of control [1],percent of negative control (+Dex) [2],z-score [2],EGFP object count [3],EGFP/DsRed ratio [3],fraction signal [4]
Cn1c(=O)c(Oc2ccc(F)cc2F)cc2cnc(NC3CCC(O)CC3)nc21 (configuration not stated),112%,60.3% (inactive),85% (inactive),-0.62,5,0.154 (inactive),-0.0095 (inactive)
Cn1cc(C2=C(c3cn(CCN)c4ccccc34)C(=O)NC2=O)c2ccccc21,89.8%,29.9% (inactive),99% (inactive),0.435,14.5,0.0574 (inactive),0.0015 (inactive)
Cn1c(=O)c(Oc2ccc(F)cc2)cc2cnc(NC3CCOCC3)nc21,106%,64.1% (inactive),104% (inactive),0.86,3.5,0.251 (inactive),-0.0055 (inactive)
Cn1cc(C2=C(c3ccccc3)C(=O)NC2=O)c2ccccc21,104%,41% (inactive),96% (inactive),-0.33,9.5,0.26 (inactive),-0.001 (inactive)
CNCC1CCn2c(c(C3=C(c4cn(C)c5ccccc45)C(=O)NC3=O)c3ccccc32)C1 (configuration not stated),101%,45.7% (inactive),94.5% (inactive),-0.52,1,0.0128 (inactive),-0.0115 (inactive)
Cn1cc(C2=C(c3c[nH]c4ccccc34)C(=O)NC2=O)c2ccccc21,85.3%,60.7% (inactive),101% (inactive),-1.61,73,0.286 (inactive),0.0015 (inactive)
COc1cccc(C2=C(c3cn(C)c4cccc(OC)c34)C(=O)NC2=O)c1,91.4%,121% (inactive),99% (inactive),0.35,9,0.102 (inactive),0.0015 (inactive)
Cn1cc(C2=C(c3cc[nH]c3)C(=O)NC2=O)c2ccccc21,109%,26.8% (inactive),104% (inactive),0.12,3,0.329 (inactive),-0.0025 (inactive)
Cc1[nH]n(-c2ccccc2)c(=O)c1C(=O)c1ccccc1,103%,53.4% (inactive),97% (inactive),0.12,5,0.115 (inactive),-0.0005 (inactive)
Cn1c(=O)c(Oc2ccc(F)cc2F)cc2cnc(NCC(C)(C)O)nc21,102%,62.1% (inactive),101% (inactive),-0.01,4,0.146 (inactive),-0.001 (inactive)
CC(C)c1[nH]nc2c1N=C(c1ccccc1Cl)c1cc([N+](=O)[O-])ccc1N2,105%,61.2% (inactive),108% (inactive),0.05,50.5,1.11 (active),-0.0115 (inactive)
Cn1cc(C2=C(c3cn(C)c4cc(Cl)ccc34)C(=O)NC2=O)c2ccccc21,82.6%,48.4% (inactive),126% (active),-0.405,31,0.0945 (inactive),-0.009 (inactive)
COc1ccc(OC)c(C2=C(c3cn(C)c4ccccc34)C(=O)NC2=O)c1,105%,22.1% (inactive),99% (inactive),-0.03,15,0.328 (inactive),-0.003 (inactive)
COc1cccc(F)c1C(=O)c1cnc(NC2CCN(S(C)(=O)=O)CC2)nc1N,93.1%,512% (inactive),116% (inactive),2.08,3.5,0.124 (inactive),-0.018 (inactive)
O=c1c(Oc2ccc(F)cc2F)cc2cnc(NC3CCOCC3)nc2n1C1CC1,113%,52.9% (inactive),92.5% (inactive),-0.435,4,0.269 (inactive),-0.0095 (inactive)
Cn1cc(C2=C(NN3CCOCC3)C(=O)NC2=O)c2ccccc21,102%,52.1% (inactive),101% (inactive),0.61,7,0.147 (inactive),-0.016 (inactive)
CC(CS(C)(=O)=O)Nc1ncc2cc(Oc3ccc(F)cc3F)c(=O)n(C)c2n1 (configuration not stated),125% and 102%,49.1% (inactive) and 48.7% (inactive),99.5% (inactive) and 101% (inactive),0.115 and 0.87,5.5 and 3.5,0.387 (inactive) and 0.111 (inactive),-0.005 (inactive) and -0.0115 (inactive)
Nc1[nH]nc2nc(-c3cccs3)cc(C(F)(F)F)c12,104%,41.7% (inactive),73% (active),-2.23,4,0.138 (inactive),-0.0165 (inactive)
COc1cc[nH]c1C=C1C(=O)Nc2ccccc21,116%,24.2% (inactive),148% (active),6.7,6,0.263 (inactive),-0.02 (inactive)
Cn1cc(C2=C(c3cn(C)c4ccc(OCc5ccccc5)cc34)C(=O)NC2=O)c2ccccc21,97.7%,46.6% (inactive),101% (inactive),-0.035,4.5,0.132 (inactive),-0.016 (inactive)
Fc1ccc(-c2c(-c3ccncc3)n(CCN3CCOCC3)c3cccnc23)cc1,113%,63.8% (inactive),91.5% (inactive),0.395,1.5,0.18 (inactive),-0.0075 (inactive)

Compound,liver cell % of control [1],parasite % of control [1],percent of negative control (+Dex) [2],z-score [2],EGFP object count [3],EGFP/DsRed ratio [3],fraction signal [4]
CNC(C#Cc1c(F)ccc2c1C(=Cc1[nH]ccc1OC)C(=O)N2)CO (configuration not stated),129%,62.7% (inactive),144% (active),1.07,51.5,0.055 (inactive),0.001 (inactive)
Cc1[nH]nc2c1N=C(c1ccccc1F)c1cc(C#N)ccc1N2,96.8%,68.4% (inactive),157% (active),0.015,99.5,0.814 (active),0.0055 (inactive)
COc1cc[nH]c1C=C1C(=O)Nc2ccc(F)c(I)c21,98.3%,40.2% (inactive),98% (inactive),0.98,46,0.596 (inactive),0.0015 (inactive)
CN=C1NC(=O)C(=Cc2ccc3ncccc3c2)S1,82.2%,65.3% (inactive),98.5% (inactive),-0.23,2,0.0435 (inactive),0.0015 (inactive)
Nc1c(C(=O)c2cccc(CCCN3CCOCC3)c2)cnn1-c1ccc(F)cc1,97.8%,48.1% (inactive),109% (inactive),1.09,6,0.339 (inactive),-0.005 (inactive)
Cn1cc(C2=C(c3cccc4ccccc34)C(=O)NC2=O)c2ccccc21,108%,33.9% (inactive),95.5% (inactive),-1.1,14,0.386 (inactive),-0.007 (inactive)
Cn1cc(C2=C(Nc3ccccc3)C(=O)NC2=O)c2ccccc21,106%,67.5% (inactive),106% (inactive),0.495,7,0.118 (inactive),-0.007 (inactive)
OCCn1c(-c2ccncc2)c(-c2ccc(F)cc2)c2ncccc21,114%,46% (inactive),99.5% (inactive),0.305,5.5,0.119 (inactive),-0.0135 (inactive)
Cc1ccc2c(c1)c(C1=C(c3cn(C)c4ccccc34)C(=O)NC1=O)cn2C,83%,41.7% (inactive),102% (inactive),-1.36,174,0.907 (active),-0.003 (inactive)
N#Cc1cccc(C(=O)c2cnn(-c3ccc(F)cc3)c2N)c1,102%,61.7% (inactive),114% (inactive),2.75,4.5,0.122 (inactive),0.01 (inactive)
CC(=O)Nc1ccc2c(c1)C(c1ccccc1Cl)=Nc1c(n[nH]c1C)N2,93.6%,30.4% (inactive),95% (inactive),-0.58,28.5,0.33 (inactive),-0.003 (inactive)
Cn1cc(C2=C(c3cn(CCCO)c4ccccc34)C(=O)NC2=O)c2ccccc21,101%,33.3% (inactive),115% (inactive),-0.1,9.5,0.221 (inactive),0.0055 (inactive)
COc1cccc2c1c(C1=C(c3cn(C)c4ccccc34)C(=O)NC1=O)cn2C,85.8%,34.6% (inactive),103% (inactive),0.84,12.5,0.282 (inactive),-0.0155 (inactive)
CC(=O)N[C@H](Cc1ccc(OP(=O)(O)O)cc1)C(=O)N[C@@H]1CCC(=O)N2CCC[C@@H](C(=O)N[C@H]3CCc4ccccc43)N2C1=O,122%,61.5% (inactive),95.5% (inactive),0.9,6,0.211 (inactive),-0.003 (inactive)
COc1ccc(O)c(C(=O)c2ccc(C(=O)O[C@H]3CCCNC[C@@H]3NC(=O)c3ccncc3)cc2)c1F,113%,109% (inactive),62% (active),-1.53,15.5,0.253 (inactive),0.001 (inactive)
Cn1c(=O)c(Oc2ccc(F)cc2F)cc2cnc(NC3CCOC3)nc21 (configuration not stated),96.2%,51.2% (inactive),104% (inactive),0.575,4.5,0.257 (inactive),-0.001 (inactive)
N#Cc1ccc(C(=O)c2cnn(-c3ccc(F)cc3)c2N)cc1,103%,59.8% (inactive),131% (active),1.97,13,0.456 (inactive),0.0095 (inactive)
Cn1cc(C2=C(c3cn(C)c4cc(C(N)=O)ccc34)C(=O)NC2=O)c2ccccc21,96.9%,59.1% (inactive),95% (inactive),-0.22,56.5,0.829 (active),-0.0005 (inactive)
O=C1NC(=NCCc2ccc(Br)cc2)SC1=Cc1ccc2ncccc2c1,140%,66.4% (inactive),99.5% (inactive),-0.18,3,0.0813 (inactive),0.006 (inactive)
Cn1cc(C2=C(c3cn(CCCCC(=N)N)c4ccccc34)C(=O)NC2=O)c2ccccc21,133%,22.6% (inactive),98% (inactive),0.29,10.5,0.2 (inactive),0.0055 (inactive)
